Data taken from PubChem BioAssay AID1903 (Southern Research Specialized Biocontainment Screening …, 2009).
Among all 310,000 compounds or so, about 1,200 (0.39%) were called active. No rule for the calls is given here. The list is a sample of the results. Results with a measured potency or affinity are listed apart.

target: Large T antigen (Simian virus 40) (UniProt P03070); assay: TAg ATPase/helicase activity blockers – biochemical (AID 1903); conditions: SV40 large T antigen ATPase/helicase inhibition assay; at 20 µM; hits give high values
Sequence (P03070 whole entry, looked up): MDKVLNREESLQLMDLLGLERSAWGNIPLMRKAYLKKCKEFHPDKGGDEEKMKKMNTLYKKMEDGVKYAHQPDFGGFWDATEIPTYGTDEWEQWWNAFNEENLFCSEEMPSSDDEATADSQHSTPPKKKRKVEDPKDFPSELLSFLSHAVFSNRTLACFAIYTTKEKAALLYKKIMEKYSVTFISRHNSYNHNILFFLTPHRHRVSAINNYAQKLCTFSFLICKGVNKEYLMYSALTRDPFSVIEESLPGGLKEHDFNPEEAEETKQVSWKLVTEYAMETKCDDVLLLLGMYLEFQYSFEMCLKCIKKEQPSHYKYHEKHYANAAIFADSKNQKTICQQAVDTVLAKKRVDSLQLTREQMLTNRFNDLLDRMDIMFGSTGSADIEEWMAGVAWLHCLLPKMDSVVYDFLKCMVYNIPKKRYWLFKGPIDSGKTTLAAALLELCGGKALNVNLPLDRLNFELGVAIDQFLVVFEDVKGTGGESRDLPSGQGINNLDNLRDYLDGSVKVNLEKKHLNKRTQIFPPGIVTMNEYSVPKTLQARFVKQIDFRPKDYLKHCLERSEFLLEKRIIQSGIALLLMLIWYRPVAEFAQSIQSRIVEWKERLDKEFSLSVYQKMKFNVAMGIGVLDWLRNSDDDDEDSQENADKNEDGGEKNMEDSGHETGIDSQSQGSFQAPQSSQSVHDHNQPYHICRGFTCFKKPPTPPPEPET

inhibition, inactive:
CCNC(=O)c1c(NC(=O)C2COc3ccccc3O2)sc2c1CCCC2 (stereo not given) -3.17%
COc1ccc(/C=N/NC(=O)CNc2c(Br)cc(C)cc2Br)c(C(=O)O)c1OC -1.95%
Cc1nc(-c2nc(-c3c(C(=O)NNC(=O)Nc4cccc(Cl)c4)noc3C)cs2)cs1 8.51%
Cc1ccc(C(=O)OCC(=O)N2CC(C)CC(C)C2)cc1S(=O)(=O)N1CCOCC1 (stereo not given) -0.25%
COc1ccc(N(C(C)C(=O)Nc2ccc(S(=O)(=O)N3CCOCC3)cc2)S(C)(=O)=O)cc1 (stereo not given) 22.9%
Cc1ccc(S(=O)(=O)NNC(=O)Nc2ccc([N+](=O)[O-])cc2)c(C)c1 7.86%
NC(=O)COC(=O)CNC(=O)c1sc2ccccc2c1Cl 4.69%
c1ccc2cc(OCCOCCOc3ccc4ccccc4c3)ccc2c1 5.7%
CC1=NN(c2cccc(F)c2)C(=O)/C1=C/c1ccc(N(C)C)cc1 8.44%
CCN(CC)c1ccc(/C=C2/C(=O)ON=C2C)cc1 29.4%
Cc1oc2ccccc2c1CC(=O)NCCCN(C)C -4.93%
Cc1cc(C)n(C(=O)CNC(=O)c2ccccc2F)n1 9.87%
Cc1ccccc1NN=Nc1nc2c([nH]1)c(=O)n(C)c(=O)n2C 14.1%
Cc1ccc(NN=Nc2nc3c([nH]2)c(=O)n(C)c(=O)n3C)cc1 9.3%
OC(COc1c(F)cc(Br)cc1F)CN1CCOCC1 (stereo not given) 2.96%
O=C(CNC(=O)[C@@H]1Cc2ccccc2CN1)Nc1ccc2c(c1)OCCO2 10.2%
COc1cc(/C=C2/C(=N)N3C(c4ccccc4)=CSC3=NC2=O)ccc1OCC(=O)O 31%
CCOc1cc(-c2c(C)c(C)nc(N)c2C#N)ccc1O 17.1%
Cc1ccc2c(nc3s/c(=C\c4ccc(-c5ccccc5C(=O)O)o4)c(=O)n32)c1C 21.4%
Cc1ccc2nc(/C(C#N)=C/c3ccc(-c4ccccc4C(=O)O)o3)[nH]c2c1 24%
CC1=C(C#N)c2nc(N)c(C#N)c(C)c2/C1=C\c1ccc(C)cc1 12.2%
C/C=C/c1ccc(OCC(=O)OCC)c(OC)c1 10.1%
C/C=C/c1ccc(OCC(=O)O)c(OC)c1 10.3%
COCCCNC(=O)/C(C#N)=C/c1ccc(OCC(=O)O)c(OC)c1 34.6%
Cc1c(C(=O)Nc2ccccc2F)sc2ncn(CC(=O)N3CCCCC3)c(=O)c12 7.79%
Brc1cccc(/C=N/Nc2nc(N3CCCCC3)nc(N3CCCCC3)n2)c1 3.51%
CCOC(=O)c1ccccc1NC(=S)N1CCN(C2CCCCC2)CC1 7.91%
Cc1ccc2cccc(Oc3ncnc4scc(-c5ccc(Cl)cc5)c34)c2n1 25.5%
O=S(=O)(NCc1ccccn1)c1ccccn1 9.8%
CCn1cc(C(=O)N2CCN(c3ccccc3)CC2)c(=O)c2cc(S(=O)(=O)N3CCOCC3)ccc21 4.92%
CCOc1ccc(Br)cc1S(=O)(=O)Nc1cccnc1 11.2%
O=C(NCCc1ccccn1)C1CC(=O)N(Cc2ccccc2Cl)C1 (stereo not given) 15.4%
Brc1ccccc1-n1nnc(-c2cccnc2)n1 12.4%
CCCCN(C(=N)N1CCCCC1)c1nc(C)c([N+](=O)[O-])c(=O)[nH]1 9.69%
Nc1cc(=O)[nH]c(SCC(=O)NNC(=O)Cc2ccccc2)n1 10.8%
O=c1[nH]c(NC2CCCCC2)c([N+](=O)[O-])c(=O)[nH]1 4.57%
S=C1Cc2ccccc2C(c2ccc(Cl)cc2)N1 (stereo not given) 2.33%
Cc1ccc(NC(=O)CSc2nnc(-c3cnccn3)n2C)cc1C 29.7%
CCCCn1nnnc1SCC(=O)Nc1ccc(C)cc1 -2.62%
CCn1c(SCC(=O)Nc2ccc(NC(C)=O)cc2)nnc1C1CC1 12.8%
Cc1ccc(NC(=O)CSc2nnc(C)c(=O)n2N)cc1 14.2%
CC(=O)Nc1ccc(NC(=O)CSc2nnc(C)c(=O)n2N)cc1 12.1%
CCc1ccc(NC(=O)CSc2nnc(-c3cnccn3)n2C)cc1 14.9%
CCn1nnnc1SCC(=O)Nc1ccc(N(C)C)cc1 37.7%
CCn1c(SCC(=O)Nc2ccc(F)cc2)nnc1C1CC1 3.39%
O=C(CSc1ccc(-c2cccc([N+](=O)[O-])c2)nn1)NCc1ccccc1 11.8%
CCCc1cc(=O)oc2cc(OC3CCCCC3=O)ccc12 (stereo not given) 18.5%
O=C(O)COc1ccc2c(c1)OCCO2 -3.88%
CCOC(=O)c1sc2nc(CC(=O)OC)nc(NCCN(CC)CC)c2c1C 28.4%
Cc1cccc(NC(=O)CSc2nnc(-c3ccco3)c(-c3ccco3)n2)c1 35%
COc1ccc(NC(=O)CSc2nnc(-c3ccco3)c(-c3ccco3)n2)cc1OC 26.9%
COC(=O)/C=C1/C(=O)N/C(=N\c2nc(C)cc(C)n2)N1c1ccc(OC)cc1 3.13%
CCOc1cc(/C=N/NC(=O)c2cccc(S(=O)(=O)N3CCCC3)c2)ccc1OCC(=O)N(C)C 0.99%
O=C(N/N=C/c1ccccn1)c1cccc(S(=O)(=O)N2CCCC2)c1 9.14%
COc1cc(/C=N/NC(=O)c2cccc(S(=O)(=O)N3CCCCC3)c2)cc(Br)c1O 10.6%
COc1cc(/C=N/NC(=O)c2cccc(S(=O)(=O)N3CCCC3)c2)cc(OC)c1O 37.9%
O=C(N/N=C/c1cccnc1)c1cccc(S(=O)(=O)N2CCCC2)c1 17.7%
CC(=O)Nc1ccc(/C=N/NC(=O)c2cccc(S(=O)(=O)N3CCOCC3)c2)cc1 8.56%
C/C(CC(=O)NC1CCCCCC1)=N\NC(=O)c1cnccn1 0.37%
COC(CNC(=O)C(=O)Nc1cc2c3c(c1)CCN3C(=O)CC2)OC 6.3%
